The panel holds about 79,000 compounds, 15% with a hit somewhere; the sample as a whole holds those more often. The source made the active and inactive calls. No stated cut-off is given here; in the data, active means growth inhibition above about 70%; inactive means the rest.
Assay: NCI Yeast Anticancer Drug Screen. Data for the rad50 strain (AID 155);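 further: 0% = growth of vehicle-only cultures of the same strain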
Conditions: S. cerevisiae rad50 strain growth inhibition; at 50.0 µM; stronger effect = higher value
Outline: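 Growth of the mutant yeast was measured after compound exposure and referenced to vehicle-treated cultures.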

SMILES | growth inhibition
O=C(O)c1cccc(Cl)c1-c1c(Cl)cccc1C(=O)O | 4.65% (inactive)
Cc1cccc(N=C/C=C/c2ccccc2)c1C | 0.85% (inactive)
CC(C)n1cnc2c(=O)[nH]c(=O)[nH]c21 | -9.55% (inactive)
N#CC(=C1C=CC(=NO)C=C1)c1ccc(Cl)cc1 | -0.05% (inactive)
Cc1ccc(C)c(CNC(=O)NC(C)(C)C)c1 | -10.2% (inactive)
Cc1ccc2c(-c3ccc4ccccc4c3)c3ccccc3cc2c1 | 7.7% (inactive)
O=C(/C=C/c1ccc(O)c(O)c1)c1ccc(O)cc1O | -26.5% (inactive)
CN(C)CCNc1cccc2oc3ccc(O)cc3c(=O)c12 | 8.2% (inactive)
COc1cc(C)cc2c1C(=O)C(Br)=CC2=O | 91.2% (active)
COc1cc(OC(=O)/C=C2/CCC(=O)O2)c2c(c1)OC1OC(=O)CC21 (stereo not drawn) | 13.6% (inactive)
CCC(=O)c1ccc(F)cc1 | 10.2% (inactive)
Cc1ccc(CO)c(O)c1 | 8.65% (inactive)
O=[N+]([O-])c1ccc(S(=O)(=O)N/N=C/c2cccc3ccccc23)cc1 | 6.6% (inactive)
CC(=O)OCC1OC(Sc2cccc3ccccc23)C(OC(C)=O)C(OC(C)=O)C1OC(C)=O (stereo not drawn) | -16.8% (inactive)
CC1(C)CNC[C@](C)(OCc2ccccc2)N1 | -24.4% (inactive)
CN(C)CC1CCC(=C2CCCC2)C1=O (stereo not drawn) | -8.9% (inactive)
COc1ccc2nc(NC(=O)C(=O)C(C(=O)c3ccccc3-c3ccccc3)C3OC(=O)c4ccccc43)sc2c1 (stereo not drawn) | -3.6% (inactive)
CCOC(=O)C(NC(=O)c1cccc(Cl)c1)(N1CCN(c2cc3c(cc2F)c(=O)c(C(=O)O)cn3CC)CC1)C(F)(F)F (stereo not drawn) | -7.7% (inactive)

— PubChem BioAssay (NCI)
